# Reference: PubChem BioAssay AID1159580 (chemical genetic matrix, 2015)
# Where “and” joins values, the source holds several entries; their conditions need not be identical. Equal entries are not always repeated. Out of some 5,500 compounds screened, about 2,000 (36%) were called active. About 18% were inconclusive and are not listed. The list shows a part of the results. Values without a mark were called inactive. Cut-off read from the data, not from the text of the source: active = normalized growth mostly below about 0.91 (no sharp cut-off); inconclusive = no clear call, values can overlap the other calls; inactive = mostly above about 0.92.
# Experiment: chemical genetic growth profiling, strain panel (AID 1159580);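 note: tested at 20 µM; growth read once vehicle control cultures reached saturation at 30 °C; 1 = growth at the plate median or of vehicle wells; lower values mean less growth of the strain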
# Details: S. cerevisiae deletion strains, growth OD
structure (smiles),measurement,setting,value
COc1ccc2cc3[n+](cc2c1OC)CCc1cc2c(cc1-3)OCO2,normalized growth,"locus YAL013W, strain DEP1, stronger effect = lower value",0.509 (active)
same,normalized growth,"locus YAL021C, strain ccr4, stronger effect = lower value",0.997
same,normalized growth,"locus YAL026C, strain drs2, stronger effect = lower value",0.99
same,normalized growth,"locus YAL030W, strain snc1, stronger effect = lower value",0.996
same,normalized growth,"locus YBL061C, strain skt5, stronger effect = lower value",0.986
same,normalized growth,"locus YBR009C, strain hhf1, stronger effect = lower value",1
same,normalized growth,"locus YBR021W, strain FUR4, stronger effect = lower value",0.847
same,normalized growth,"locus YBR023C, strain chs3, stronger effect = lower value",0.982
same,normalized growth,"locus YBR171W, strain sec66, stronger effect = lower value",0.983
same,normalized growth,"locus YBR229C, strain ROT2, stronger effect = lower value",0.762 (active)
same,normalized growth,"locus YBR231C, strain swc5, stronger effect = lower value",0.985
same,normalized growth,"locus YBR279W, strain paf1, stronger effect = lower value",0.987
same,normalized growth,"locus YCL011C, strain gbp2, stronger effect = lower value",0.998
same,normalized growth,"locus YCL016C, strain dcc1, stronger effect = lower value",0.982
same,normalized growth,"locus YCL029C, strain bik1, stronger effect = lower value",0.379 (active)
same,normalized growth,"locus YCL061C, strain MRC1, stronger effect = lower value",1.01
same,normalized growth,"locus YCL069W, strain vba3, stronger effect = lower value",0.999
same,normalized growth,"locus YCR088W, strain abp1, stronger effect = lower value",0.98
same,normalized growth,"locus YDL005C, strain med2, stronger effect = lower value",0.984
same,normalized growth,"locus YDL035C, strain GPR1, stronger effect = lower value",0.278 (active)
same,normalized growth,"locus YDL040C, strain nat1, stronger effect = lower value",0.986
same,normalized growth,"locus YDL074C, strain BRE1, stronger effect = lower value",0.352 (active)
same,normalized growth,"locus YDL101C, strain DUN1, stronger effect = lower value",0.569 (active)
same,normalized growth,"locus YDL134C, strain PPH21, stronger effect = lower value",0.398 (active)
same,normalized growth,"locus YDL185W, strain tfp1, stronger effect = lower value",1
same,normalized growth,"locus YDL192W, strain arf1, stronger effect = lower value",0.436 (active)
same,normalized growth,"locus YDR001C, strain nth1, stronger effect = lower value",0.981
same,normalized growth,"locus YDR069C, strain doa4, stronger effect = lower value",1
same,normalized growth,"locus YDR101C, strain arx1, stronger effect = lower value",0.278 (active)
same,normalized growth,"locus YDR137W, strain rgp1, stronger effect = lower value",0.979
same,normalized growth,"locus YDR150W, strain NUM1, stronger effect = lower value",0.681 (active)
same,normalized growth,"locus YDR159W, strain sac3, stronger effect = lower value",1.02
same,normalized growth,"locus YDR162C, strain NBP2, stronger effect = lower value",0.533 (active)
same,normalized growth,"locus YDR195W, strain ref2",0.977
same,normalized growth,"locus YDR297W, strain sur2, stronger effect = lower value",0.99
same,normalized growth,"locus YDR318W, strain mcm21, stronger effect = lower value",0.461 (active)
same,normalized growth,"locus YDR334W, strain swr1, stronger effect = lower value",0.973
same,normalized growth,"locus YDR335W, strain msn5, stronger effect = lower value",0.967
same,normalized growth,"locus YDR388W, stronger effect = lower value",0.365 (active)
same,normalized growth,"locus YDR392W, strain spt3, stronger effect = lower value",0.984
same,normalized growth,"locus YDR502C, strain sam2, stronger effect = lower value",0.345 (active)
same,normalized growth,"locus YEL003W, strain gim4, stronger effect = lower value",0.99
same,normalized growth,"locus YEL037C, strain rad23, stronger effect = lower value",0.981
same,normalized growth,"locus YEL061C, strain CIN8 (second series), stronger effect = lower value",0.993
same,normalized growth,"locus YEL061C, strain CIN8, stronger effect = lower value",0.567 (active)
same,normalized growth,"locus YER015W, strain faa2, stronger effect = lower value",0.991
same,normalized growth,"locus YER016W, strain bim1, stronger effect = lower value",0.981
same,normalized growth,"locus YER110C, stronger effect = lower value",0.452 (active)
same,normalized growth,"locus YER111C, strain swi4, stronger effect = lower value",1
same,normalized growth,"locus YER155C, strain BEM2 (second series), stronger effect = lower value",0.968
same,normalized growth,"locus YER155C, strain BEM2, stronger effect = lower value",0.957
same,normalized growth,"locus YER167W, strain BCK2, stronger effect = lower value",0.467 (active)
same,normalized growth,"locus YFR010W, strain ubp6, stronger effect = lower value",0.992
same,normalized growth,"locus YGL078C, strain dbp3, stronger effect = lower value",0.854 (active)
same,normalized growth,"locus YGL086W, strain mad1, stronger effect = lower value",0.394 (active)
same,normalized growth,"locus YGL167C, strain pmr1, stronger effect = lower value",0.983
same,normalized growth,"locus YGL173C, strain kem1, stronger effect = lower value",0.989
same,normalized growth,"locus YGL227W, strain vid30, stronger effect = lower value",0.989
same,normalized growth,"locus YGL240W, strain doc1, stronger effect = lower value",0.996
same,normalized growth,"locus YGL248W, strain PDE1, stronger effect = lower value",0.3 (active)
same,normalized growth,"locus YGL253W, strain hxk2, stronger effect = lower value",0.988
same,normalized growth,"locus YGR078C, strain PAC10, stronger effect = lower value",0.481 (active)
same,normalized growth,"locus YGR135W, strain pre9, stronger effect = lower value",0.318 (active)
same,normalized growth,"locus YGR229C, strain SMI1, stronger effect = lower value",0.454 (active)
same,normalized growth,"locus YGR252W, strain gcn5, stronger effect = lower value",0.604 (active)
same,normalized growth,"locus YHR013C, strain ard1, stronger effect = lower value",0.943
same,normalized growth,"locus YHR027C, strain rpn1, stronger effect = lower value",0.998
same,normalized growth,"locus YHR030C, strain SLT2, stronger effect = lower value",0.664 (active) and 0.844 (active)
same,normalized growth,"locus YHR079C, strain IRE1 (second series), stronger effect = lower value",0.439 (active)
same,normalized growth,"locus YHR079C, strain IRE1, stronger effect = lower value",0.783 (active)
same,normalized growth,"locus YHR094C, strain hxt1, stronger effect = lower value",0.689 (active)
same,normalized growth,"locus YHR129C, strain ARP1, stronger effect = lower value",0.699 (active)
same,normalized growth,"locus YHR142W, strain chs7, stronger effect = lower value",0.995
same,normalized growth,"locus YHR200W, strain rpn10, stronger effect = lower value",0.518 (active)
same,normalized growth,"locus YIL066C, strain RNR3, stronger effect = lower value",0.373 (active)
same,normalized growth,"locus YIL073C, strain SPO22, stronger effect = lower value",0.209 (active)
same,normalized growth,"locus YIL125W, strain kgd1, stronger effect = lower value",0.966
same,normalized growth,"locus YIR030C, strain dcg1, stronger effect = lower value",0.521 (active)
same,normalized growth,"locus YJL092W, strain hpr5, stronger effect = lower value",0.982
same,normalized growth,"locus YJL095W, strain BCK1 (second series), stronger effect = lower value",1.01
same,normalized growth,"locus YJL095W, strain BCK1, stronger effect = lower value",0.417 (active) and 0.79 (active)
same,normalized growth,"locus YJL115W, strain asf1, stronger effect = lower value",0.986
same,normalized growth,"locus YJL129C, strain trk1, stronger effect = lower value",0.993
same,normalized growth,"locus YJL134W, strain LCB3, stronger effect = lower value",0.874 (active)
same,normalized growth,"locus YJL154C, strain vps35, stronger effect = lower value",0.974
same,normalized growth,"locus YJL164C, strain tpk1, stronger effect = lower value",0.99
same,normalized growth,"locus YJL166W, strain qcr8, stronger effect = lower value",1.01
same,normalized growth,"locus YJL168C, strain set2, stronger effect = lower value",0.826 (active)
same,normalized growth,"locus YJL187C, strain SWE1 (second series), stronger effect = lower value",0.291 (active)
same,normalized growth,"locus YJL187C, strain SWE1, stronger effect = lower value",0.989
same,normalized growth,"locus YJR043C, strain POL32, stronger effect = lower value",0.482 (active)
same,normalized growth,"locus YJR066W, strain TOR1, stronger effect = lower value",0.765 (active)
